# Assay results published in PubChem BioAssay AID651664 (NMMLSC, 2012).
# Fewer than 10 of roughly 1,800 compounds were called active. These entries were drawn from the full list. Unmarked numbers belong to inactive results.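 Rule for the calls: active = inhibition of granule release above a set limit; inactive = the rest.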
# Assay: inhibitors of lytic granule exocytosis, flow cytometry, TALL-104 cells, validation set (AID 651664)
# Details: TALL-104 LAMP-1 externalization, at 15.2 µM, active compounds read high, stimulated with thapsigargin and PMA
row,Structure (SMILES),inhibition
1,CO/N=C/C(=N\Nc1ccc(OC)cc1)C(=O)c1ccc(OC)cc1,0.7%
2,CC(=O)N1CCN(S(=O)(=O)c2cccc(C(=O)NC3CCCc4ccccc43)c2)CC1 (stereo not drawn),0%
3,CCOC1(OCC)N=C(N)C2(C#N)C(c3cccc(C)c3)C12C#N (stereo not drawn),-0.4%
4,Cc1csc(NC(=O)Cc2coc3cc(C)c(C(C)C)cc23)n1,-2.3%
5,CC(C)(C)NC(=O)C1Cc2ccccc2CN1C(=O)Nc1cccc(Cl)c1 (stereo not drawn),3.6%
6,CCCCOCCCNC(=O)N[C@H](C(=O)OC)C(C)C,-2.9%
7,CCCCN(CCCC)C(=S)N/N=C/c1c(C)[nH]n(-c2ccccc2)c1=O,-0.4%
8,COC(=O)c1ccccc1NC(=O)c1ccc(COc2ccc(C)c(C)c2)o1,-0.1%
9,COC(=O)CN1C(=O)C(O)(CC(=O)c2ccc(C)o2)c2ccccc21 (stereo not drawn),-1.9%
10,COCCN1CN(S(=O)(=O)c2ccc(Cl)cc2)c2nc3ccccc3nc21,-1.9%
11,CCN(CC)C(=O)CSc1ncnc2c1nnn2-c1ccc(OC)cc1,-0.1%
12,S=c1[nH]nc(-c2ccccc2Cl)n1CC1CCCO1 (stereo not drawn),-1.9%
13,c1ccc2nc(-c3nc4ccccc4[nH]3)ccc2c1,0.9%
14,CC(C)c1ccc(NS(=O)(=O)c2ccc3[nH]cc(C(=O)N4CCC(C(N)=O)CC4)c(=O)c3c2)cc1,-0.7%
15,COP(C)(=O)c1c(C)nn(-c2ccccc2)c1C (stereo not drawn),-2.1%
16,COc1cc(CC(=O)OCC(=O)c2ccc3c(c2)OCCO3)cc(OC)c1OC,0.6%
17,Cc1nnc(N(CCC#N)CCC#N)s1,0%
18,COc1ccc(N/N=C(/N=Nc2nc(C)cc(=O)[nH]2)c2ccccc2)cc1,3.7%
19,O=C(CSc1ccccn1)N1CCN(C(=O)CSc2ccccn2)CC1,0.4%
20,OCCSc1ncnc2c1oc1ccccc12,-1.3%
21,CCNc1nc(NCC)nc(OCCOC(=O)COc2ccc(Cl)cc2Cl)n1,-2.4%
22,Cc1cc(C(=O)CSc2nc3ccc(Cl)cc3[nH]2)c(C)n1CC1CCCO1 (stereo not drawn),1.6%

row,Structure (SMILES),inhibition
1,Cc1nn(C)cc1CNC(=O)CCC(=O)O,5.3%
2,Cc1cc2ccccc2nc1SCC(=O)N1c2ccccc2CC1C (stereo not drawn),-0.9%
3,CCC(CC)NC(=O)c1cc2c(C)nn(Cc3ccccc3Cl)c2s1,-0.5%
4,O=C1c2ccccc2-c2c1nc1c([n+]2[O-])CCCC1,-5.1%
5,O=C(NCc1ccc2c(c1)OCO2)c1cccc(F)c1,6.2%
6,c1nnnn1C12CC3CC(CC(C3)C1)C2,3.1%
7,Cc1oc2nc(SCCCC(=O)NCCO)nc(N)c2c1C,2.7%
8,O=C(COc1ccccc1O)N1CCN(C(=O)c2ccco2)CC1,0.9%
9,CCN(CC)C(=O)CSc1nc2ccccc2c(=O)[nH]1,0.4%
10,Cc1nc2c(=O)oc3ccccc3c2n1-c1ccccc1,-0.5%
11,Cc1cc2c(cc1C)NC(c1nc3ccccc3[nH]1)C1=C(CC(C)(C)CC1=O)N2 (stereo not drawn),-3.1%
12,Cc1nc(NCc2ccco2)c2oc3ccccc3c2n1,-2.5%
13,N#CC1=C(N)N(c2ccc(Oc3ccccc3)cc2)C(=O)C1,1.8%
14,COc1ccc(NC(=O)c2cccc(S(=O)(=O)N3CCOCC3)c2)cn1,1.5%
15,COCCCn1c(-c2ccccc2Cl)n[nH]c1=S,4.6%
16,CCc1nn(-c2ccccc2)c2c1-c1cc(OC)c(OC)cc1C1(N2)C(=O)Nc2ccccc21 (stereo not drawn),-0.7%
17,Cc1ccc2c(c1Br)/C(=N/N1C(=O)c3ccccc3C1=O)C(=O)N2,-3.6%
18,Cc1ccc(S(=O)(=O)N2CCOCC2)cc1C(=O)OCC(=O)N1CCc2ccccc2C1,-0.4%
19,Cc1cc(C)c(S(=O)(=O)NCc2cn3c(C)csc3n2)c(C)c1,-4.5%
20,CN(C)c1nc(SCc2ccccc2Cl)nc2c1CCCC2,-0.7%
21,COC(=O)c1ccc(N2C(=O)CC(SCCN)C2=O)cc1 (stereo not drawn),-1.8%
22,COc1ccc(C(CNC(=O)c2ccc(N3CCCC3=O)cc2)N(C)C)cc1 (stereo not drawn),-2%

row,Structure (SMILES),inhibition
1,COc1ccc(N=C2S/C(=C\c3ccc(C)s3)C(=O)N2CC(C)C)cc1,-0.3%
2,Cc1ccccc1C1CC(c2ccccc2OC(F)F)Nc2ncnn21 (stereo not drawn),-2.3%
3,CCOc1ccc(CN(CCO)CCO)cc1[N+](=O)[O-],-2.2%
4,CCC(C)N=CC1=C(O)CC(c2ccccc2)CC1=O (stereo not drawn),-2.1%
5,COC(=O)C1=CN(CCCN2CCCC2=O)C=C(C(=O)OC)C1c1ccccc1C(F)(F)F,3.5%
6,CN(C)c1ccc(-c2nnc(-c3ccc(S(=O)(=O)C(F)F)cc3)o2)cc1,-2%
7,NC(=O)NC(=O)CSc1nc(-c2ccccc2)c(-c2ccccc2)n1CC1CCCO1 (stereo not drawn),3.8%
8,C=CCn1c(-c2cccs2)nc2nc3ccccc3nc21,-2.3%
9,CC(=O)COc1ncn(-c2ccccc2)n1,0.2%
10,O=C(/C=N/O)Nc1ccc(F)cc1,-2.8%
11,Cc1cccc(N2CCN(CC(=O)Nc3ccc(-n4cnnn4)cc3)CC2)c1C,-0.6%
12,O=C(Nc1ccccc1)N1CCN(c2ccccn2)CC1,-1.4%
13,O=C(COc1ccc(F)cc1)c1ccc2c(c1)CCCC2,-2.8%
14,CC1(C)Cc2c(C#N)c(SCc3ccccc3)nc(N3CCOCC3)c2CO1,1.1%
15,CC(=O)c1ccc(NC(=O)Nc2ccc(NS(=O)(=O)c3ccc(C)cc3)cc2)cc1,-2.9%
16,CC(=O)N1CCc2cc(NS(=O)(=O)c3cccs3)ccc21,-1.2%
17,CC12Cc3ccc4ccccc4c3C=C1C[N+](C)(C)C2 (stereo not drawn),-0.3%
18,Cc1ccc(NC(=O)/C(=C\C=C\c2ccccc2)NC(=O)c2ccccc2)cc1,-0.3%
19,CC1=NC(=O)C(N=Nc2ccccc2)N1c1ccccc1 (stereo not drawn),-2.8%
20,CCOC(=O)c1ccc(N2C(=O)CC(C3CCCO3)C2=O)cc1 (stereo not drawn),3.6%
21,COCCNc1nc2ccccc2nc1NS(=O)(=O)c1ccc(C)cc1C,2.3%
22,Fc1ccccc1/C=N/Nc1nn[nH]n1,-1.6%

row,Structure (SMILES),inhibition
1,[O-]C1=N/[N+](=C/c2ccccc2Cl)CC1,-2.2%
2,Cc1ccc(-n2nc(C)c3cc(C(=O)O)sc32)cc1,5.6%
3,COCCCNC(=O)C1CCC(=O)N1Cc1ccccc1Cl (stereo not drawn),0.7%
4,CC(C(=O)O)N1C(=O)CSc2ncccc21 (stereo not drawn),2.4%
5,Cn1cnnc1Sc1cc(N2CCN(S(=O)(=O)c3ccc(Cl)c(Cl)c3)CC2)ccc1[N+](=O)[O-],0.3%
6,O=C1CCCCC1C(Nc1ccc(Cl)cc1)c1ccccc1 (stereo not drawn),1.3%
7,CCCCSC(=S)N(C)C1CCS(=O)(=O)C1 (stereo not drawn),-0.4%
8,CCCn1c2c(c(O)c(C(=O)Nc3ccccc3)c1=O)CCCC2,1.8%
9,Cc1ccc(NC(=O)c2cc(S(=O)(=O)Nc3ccc(C)cc3)cs2)cc1,0.6%
10,N/C(=N\OC(=O)CCCN1C(=O)c2ccccc2C1=O)c1ccc(Br)cc1,-3.6%
11,COc1ccc2c(c1OC)C(=O)N(c1cccc(C)c1)C2=O,1.1%
12,Cc1nc2cc(S(=O)(=O)N3CCC(C(=O)O)CC3)ccc2n1C1CCCC1,-3.7%
13,COC(=O)CSc1ncnc2c1cnn2Cc1ccccc1,-0.5%
14,FC(F)(F)c1cccc(NC(=S)N2CCN(c3cccc(C(F)(F)F)c3)CC2)c1,-4.7%
15,O=C(/C=C/c1ccc([N+](=O)[O-])cc1)NCC1CCCO1 (stereo not drawn),-0.8%
16,N/C(=N\OC(=O)c1ccc(Cl)cc1Cl)c1ccc(Cl)cc1,5.2%
17,CCCS(=O)(=O)N1CCCC(C(=O)NCCN(Cc2ccccc2)C(C)C)C1 (stereo not drawn),-0.7%
18,Cc1cc(NC(=O)c2cccc3ccccc23)cc(C)c1OCC(=O)N1CCOCC1,-2.8%
19,Cc1nn2c(N)c(C#N)cnc2c1-c1ccc(Cl)cc1,2.5%
20,N/C(=N\OS(=O)(=O)c1ccccc1)c1ccncc1,-2.3%
21,CC1CCCN(C(=O)C2CCN(CC3CC=CCC3)CC2)C1 (stereo not drawn),-1.1%
22,CC(=O)C(C)Oc1ncn(-c2ccccc2)n1 (stereo not drawn),-3%

row,Structure (SMILES),inhibition
1,Cc1ccc(C(=O)Cn2cnc3ccccc3c2=O)cc1C,6.9%
2,O=C1C=C(N2CCN(C(=O)c3ccccc3)CC2)C2(CCCCC2)O1,-4.4%
3,Oc1ccccc1N=Nc1nc(-c2ccccc2)c(-c2ccccc2)[nH]1,-2.4%
4,O=C(NCC1CCCO1)/C(=C\c1ccco1)NC(=O)c1ccccc1 (stereo not drawn),-2.2%
5,CCOc1ccccc1N1CC(C(=O)Nc2nccs2)CC1=O (stereo not drawn),-1.1%
6,Clc1ccc(-c2nnnn2-c2ccc(Cl)c(Cl)c2)cc1Cl,-0.4%
7,O=C(NCc1nc2ccccc2[nH]1)c1cc2ccccc2oc1=O,6.1%
8,O=C1c2ccccc2NC(c2cnc3ccccc3n2)N1O (stereo not drawn),-0.6%
9,O=c1[nH]c(CO)nc2c1oc1ccccc12,-3.5%
10,CCc1ccc2c(c1)c(N=NC1=NC(=O)CS1)c(O)n2CC,-0.4%
11,Cc1occc1C(=O)NC(C)CCc1ccccc1 (stereo not drawn),6.4%
12,CCOC(=O)c1sc2nc(CC(=O)OC)nc(NCCN3CCOCC3)c2c1C,-2.4%
13,OCCN=c1cc(-c2ccccc2)oc2ccc(Cl)cc12,3.5%
14,COc1ccc(-c2cn[nH]c2N)cc1OC,2.5%
15,Cn1c(-c2ccccc2Br)n[nH]c1=S,89.2% (active)
16,O=C(c1ccc(F)cc1)c1ccc(N2CCCC2)cc1,-4.5%
17,Cc1occc1C(=O)Nc1ccc2ccccc2c1,0.2%
18,O=C(c1ccccc1)N(CCN1CCOCC1)C1(C(=O)Nc2ccccc2)CCCCC1,5.2%
19,O=C(Nc1cc(C(F)(F)F)ccc1N1CCOCC1)c1cccnc1Cl,-2.8%
20,COc1ccc(/C(O)=C2/C(=O)C(=O)N(CCCN(C)C)C2c2ccc(Cl)cc2)cc1OC (stereo not drawn),6.2%
